In PubChem BioAssay AID1259313 (Sanford-Burnham Center for Chemical Genomics, 2017) one finds Tm shift relative to glycine control data, which are given here for 34 compounds.

Out of some 340,000 compounds screened, about 8,500 (2.5%) were called active. For the sample, actives were picked, then their nearest neighbours and some compounds at random. Unmarked numbers belong to inactive results.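 Rule for the calls: active = melting temperature shift of at least 10% of the positive control shift, at one fixed dose; inactive = the rest.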

The test system of the assay is Glutamate receptor ionotropic, NMDA 3A (GRIN3A) ligand-binding domain. Briefly: binders of NR3A ligand-binding domain, primary screen, biophysical, differential scanning fluorimetry, uHTS (AID 1259313). The note with it: NR3A LBD differential scanning fluorimetry, at 25 µM, hits give high values, 0% = protein alone, 100% = glycine-bound protein. Background: Differential scanning fluorimetry follows unfolding on heating by fluorescence.
As to `NS(=O)(=O)c1ccc(NC(=O)COC(=O)c2ccco2)cc1`, the Tm shift relative to glycine control was -3.86%. The value for `CN(C)c1ccc(NC(=O)CSc2n[nH]c(-c3ccco3)n2)cc1` was 0.92%; that for `Cn1cccc1C(=O)N1CCc2ccccc2C1` was 38.1% (active).

For the compound `NC(=O)C1(Nc2ccc(-c3ccccc3)cc2)CCCC1`, the Tm shift relative to glycine control is 2.37%. The value for `CC(=O)N1CCN(CC(C)(C)NS(=O)(=O)c2ccc(C)cc2)CC1` was 1.96%.

Regarding `O=C(NCCCn1ccnc1)/C(=C\c1ccccc1F)NC(=O)c1ccccc1`, the Tm shift relative to glycine control was -0.09%. On to `CCOC(=O)C1CCN(C(=O)CN2C(=O)NC(C)(c3ccc4cc(OC)ccc4c3)C2=O)CC1` (centres undefined), for which the Tm shift relative to glycine control is 0.17%. The value for `CCc1cccc2c3c([nH]c12)C(CC)(CC(=O)O)OCC3` (centres undefined) was 14.4% (active); that for `CCOC(=O)N1CCN(C(=O)CSc2nnc(-c3c[nH]c4ccccc34)n2CCOC)CC1` was 0.55%; that for `Nc1cc(N)nc(SCC(=O)Nc2cccc(S(=O)(=O)N3CCCCC3)c2)n1` was -2.96%.

As for `COC(=O)C1C(=O)NCC1c1ccc(OC)cc1` (centres undefined), the Tm shift relative to glycine control was -0.83%. The figure for `COc1cc(CC(=O)NCc2cccs2)cc(OC)c1OC` is 2.82%. The figure for `COc1ccccc1CNS(=O)(=O)c1ccc2c(c1)NC(=O)CS2` is 1.27%; for `Cn1cccc1C(=O)NC(=O)COC(=O)Cc1coc2ccc3ccccc3c12` it is 711% (active); for `O=C(Nc1cccc(C(=O)NC2CC2)c1)c1ccc(F)c(S(=O)(=O)N2CCOCC2)c1` it is 4.42%. The value for `CCOC(=O)CN1C(=O)C(=O)c2cc(C)ccc21` was 0.43%; that for `Cc1cc(NS(=O)(=O)c2ccc(NC(=O)C(C)Oc3cccc(C)c3C)cc2)nc(C)n1` (centres undefined) was 3.5%; that for `Cc1ccc(C)c(NC(=O)C2CCCN2C(=O)OC(C)(C)C)c1` (centres undefined) was 4.23%. `CCOc1ccccc1-c1cc(C(=O)N2CCOCC2)c2ccccc2n1`: the Tm shift relative to glycine control is 12.6% (active). The figure for `COc1ccc(CCn2nnnc2C(c2ccccc2)N2CCN(C)CC2)cc1OC` (centres undefined) is 10.2% (active). The value for `Cn1ccc(=NC=C(C#N)C#N)c2ccccc21` was -0.6%; that for `CN(C)c1ccc(NC(=S)N(CCc2ccccc2)C2CC(=O)N(c3c(Cl)cccc3Cl)C2=O)cc1` (centres undefined) was -2.73%; that for `COc1ccc(/C=C/CN2CCCC(C(=O)c3cc(F)ccc3F)C2)cc1` (centres undefined) was -1.5%. The figure for `Cc1cccc(N2CCN(C(=O)CN(C)S(=O)(=O)c3ccc4c(c3)CCC(=O)N4)CC2)c1C` is 0.4%; for `O=C1OCCN1C(=O)[C@H]1[C@H](c2ccc(Cl)cc2)C(c2cccc(Cl)c2)=NN1c1ccc(Br)cc1` it is 18.1% (active); for `CC(C)CCN1CCN=C1N(C)C` it is -0.97%.

In the case of `Cc1nc(SCC(=O)N2CCc3ccccc3C2)c2c(C)c(C)sc2n1`, the Tm shift relative to glycine control was -0.44%. Regarding `Cc1nc(NNC(=O)c2ccccc2)cc(-c2ccccc2)n1`, the Tm shift relative to glycine control is -0.16%. The figure for `COc1cccc(CC2(CO)CCCN(Cc3nc(-c4cccs4)oc3C)C2)c1` (centres undefined) is -1.72%; for `CC(=O)NCC(O)c1ccc([N+](=O)[O-])cc1` (centres undefined) it is 12.1% (active); for `O=C(Nc1cccc(S(=O)(=O)NC2=NCCC2)c1)c1ccc(F)cc1F` it is 0.09%.

As to `CSc1ccccc1NC(=O)CN(C)CC(=O)Nc1ccc(Cl)cc1[N+](=O)[O-]`, the Tm shift relative to glycine control was 2.47%. For `Cc1ccc(C)c(NC(=O)c2ccc(OC(=O)c3ccco3)cc2)c1`, the Tm shift relative to glycine control is -0.45%. Take `CCOC(=O)C1Nc2ccc(C(F)(F)F)cc2C2C=CCC12` (centres undefined): the Tm shift relative to glycine control is 52.4% (active).
